Each structure is given as a SMILES string. Values without a mark were called inactive.

The values below come from the supplement of paper PMC11732987, “Enantioselective OTUD7B fragment discovery through chemoproteomics screening and high-throughput optimisation” (Communications Chemistry, 2025).

What all share (test): log2 ratio of Biotin-Ahx-Ub-VS probe labelling (fragment/DMSO); higher = less target engagement (more negative = stronger competition), active = hit call of the paper (q ≤ 0.05, log2 ratio ≤ -1)
Common to all, as to details: compound concentration: 200 uM; treatment time: 3 h

For test [1], the target named is T1, USP19 (UniProt O94966).
T1 sequence (whole entry): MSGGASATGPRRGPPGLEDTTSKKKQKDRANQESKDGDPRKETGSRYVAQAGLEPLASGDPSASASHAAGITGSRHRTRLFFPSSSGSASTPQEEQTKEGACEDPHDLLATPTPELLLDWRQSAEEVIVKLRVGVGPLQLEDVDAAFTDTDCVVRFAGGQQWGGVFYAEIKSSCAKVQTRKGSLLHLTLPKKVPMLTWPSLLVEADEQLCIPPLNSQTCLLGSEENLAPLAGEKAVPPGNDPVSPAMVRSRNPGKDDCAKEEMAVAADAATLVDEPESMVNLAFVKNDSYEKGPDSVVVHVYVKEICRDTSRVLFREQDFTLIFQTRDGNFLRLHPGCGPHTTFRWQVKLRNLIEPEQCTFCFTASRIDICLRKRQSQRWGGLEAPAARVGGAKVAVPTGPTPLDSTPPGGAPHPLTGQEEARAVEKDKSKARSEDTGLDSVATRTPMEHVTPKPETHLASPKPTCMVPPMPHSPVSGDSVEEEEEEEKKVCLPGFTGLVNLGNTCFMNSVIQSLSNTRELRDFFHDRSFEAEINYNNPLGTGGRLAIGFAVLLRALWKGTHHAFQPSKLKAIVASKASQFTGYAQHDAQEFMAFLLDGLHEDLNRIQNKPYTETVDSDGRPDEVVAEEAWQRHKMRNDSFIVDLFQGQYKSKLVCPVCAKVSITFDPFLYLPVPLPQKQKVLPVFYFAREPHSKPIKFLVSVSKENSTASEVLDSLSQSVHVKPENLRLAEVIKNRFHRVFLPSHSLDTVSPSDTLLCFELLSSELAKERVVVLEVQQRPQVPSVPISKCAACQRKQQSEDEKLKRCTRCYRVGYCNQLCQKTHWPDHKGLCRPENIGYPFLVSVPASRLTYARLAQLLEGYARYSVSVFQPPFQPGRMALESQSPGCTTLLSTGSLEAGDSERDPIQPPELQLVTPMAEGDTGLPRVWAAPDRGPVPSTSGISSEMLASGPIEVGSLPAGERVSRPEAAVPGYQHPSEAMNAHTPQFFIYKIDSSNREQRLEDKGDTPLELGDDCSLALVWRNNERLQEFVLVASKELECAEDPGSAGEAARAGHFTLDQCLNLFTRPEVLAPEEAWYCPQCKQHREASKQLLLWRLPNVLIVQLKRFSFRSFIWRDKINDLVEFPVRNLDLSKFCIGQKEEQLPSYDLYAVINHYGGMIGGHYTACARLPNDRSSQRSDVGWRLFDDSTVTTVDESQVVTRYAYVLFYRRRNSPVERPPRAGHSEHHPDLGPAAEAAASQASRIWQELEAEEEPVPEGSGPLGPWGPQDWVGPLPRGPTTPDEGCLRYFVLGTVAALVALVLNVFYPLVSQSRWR
The method in brief:
(§1)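 The table lists average log2 ratios of fragment over vehicle, from an unpaired t-test on global-median-normalised Spectronaut label-free quantities. Proteins with ≥2 unique peptides were used. Samples were HEK293T lysate (495 µg) treated in triplicate with fragment at 200 µM or vehicle for 3 h, then with Biotin-Ahx-Ub-VS (0.5 µM final) for 1 h, with labelled DUBs NeutrAvidin-enriched and run by diaPASEF LC-MS/MS.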

Test [2] has as its target T2, USP22 (UniProt Q9UPT9).
T2 sequence (whole entry): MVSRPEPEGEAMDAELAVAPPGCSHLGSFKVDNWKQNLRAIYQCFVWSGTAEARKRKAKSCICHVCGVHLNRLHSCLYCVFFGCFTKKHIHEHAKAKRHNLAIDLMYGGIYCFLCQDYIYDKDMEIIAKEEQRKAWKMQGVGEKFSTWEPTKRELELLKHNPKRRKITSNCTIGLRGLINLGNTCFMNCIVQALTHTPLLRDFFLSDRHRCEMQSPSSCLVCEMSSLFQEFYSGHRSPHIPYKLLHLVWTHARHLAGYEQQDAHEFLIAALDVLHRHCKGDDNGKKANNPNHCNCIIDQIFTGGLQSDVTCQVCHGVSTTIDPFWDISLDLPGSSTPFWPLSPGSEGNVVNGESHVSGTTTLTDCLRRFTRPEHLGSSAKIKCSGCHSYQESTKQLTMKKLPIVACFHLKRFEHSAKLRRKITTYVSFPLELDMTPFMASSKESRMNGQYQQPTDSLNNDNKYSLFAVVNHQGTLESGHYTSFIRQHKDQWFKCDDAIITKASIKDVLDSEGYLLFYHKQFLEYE
The method in brief: as §1

Test [3] has as its target USP24 (UniProt Q9UPU5). The method in brief: as §1
In test [4] the target is T3, USP25 (UniProt Q9UHP3).
T3 sequence (whole entry): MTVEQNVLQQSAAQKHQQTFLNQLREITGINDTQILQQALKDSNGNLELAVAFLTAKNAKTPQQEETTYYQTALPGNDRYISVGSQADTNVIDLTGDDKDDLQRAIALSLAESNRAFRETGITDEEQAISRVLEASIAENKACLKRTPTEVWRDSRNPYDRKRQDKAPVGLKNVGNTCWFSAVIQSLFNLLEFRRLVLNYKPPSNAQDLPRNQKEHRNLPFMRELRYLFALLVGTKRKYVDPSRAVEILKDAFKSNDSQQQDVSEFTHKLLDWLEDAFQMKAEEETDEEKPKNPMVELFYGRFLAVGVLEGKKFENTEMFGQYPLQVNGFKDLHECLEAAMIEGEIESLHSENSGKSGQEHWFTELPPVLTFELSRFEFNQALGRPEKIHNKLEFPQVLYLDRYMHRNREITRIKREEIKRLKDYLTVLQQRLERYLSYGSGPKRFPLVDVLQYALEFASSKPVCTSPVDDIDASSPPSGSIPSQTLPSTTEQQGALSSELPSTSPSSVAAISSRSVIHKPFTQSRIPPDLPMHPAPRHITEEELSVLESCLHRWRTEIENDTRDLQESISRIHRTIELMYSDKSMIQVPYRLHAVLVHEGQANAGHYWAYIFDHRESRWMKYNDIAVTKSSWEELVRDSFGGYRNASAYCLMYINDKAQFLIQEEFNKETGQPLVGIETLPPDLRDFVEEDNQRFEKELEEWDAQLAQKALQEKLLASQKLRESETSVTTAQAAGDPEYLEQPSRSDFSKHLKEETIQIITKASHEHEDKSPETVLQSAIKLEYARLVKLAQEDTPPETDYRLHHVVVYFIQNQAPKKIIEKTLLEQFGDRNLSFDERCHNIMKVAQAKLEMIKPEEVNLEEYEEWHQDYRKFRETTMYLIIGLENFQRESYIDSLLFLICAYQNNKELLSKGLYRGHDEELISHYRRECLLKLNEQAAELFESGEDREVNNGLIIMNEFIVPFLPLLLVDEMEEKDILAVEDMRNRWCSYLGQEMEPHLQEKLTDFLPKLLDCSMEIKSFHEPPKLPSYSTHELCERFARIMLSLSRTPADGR
The method in brief: as §1

In test [5] the target is T4, USP28 (UniProt Q96RU2).
T4 sequence (whole entry): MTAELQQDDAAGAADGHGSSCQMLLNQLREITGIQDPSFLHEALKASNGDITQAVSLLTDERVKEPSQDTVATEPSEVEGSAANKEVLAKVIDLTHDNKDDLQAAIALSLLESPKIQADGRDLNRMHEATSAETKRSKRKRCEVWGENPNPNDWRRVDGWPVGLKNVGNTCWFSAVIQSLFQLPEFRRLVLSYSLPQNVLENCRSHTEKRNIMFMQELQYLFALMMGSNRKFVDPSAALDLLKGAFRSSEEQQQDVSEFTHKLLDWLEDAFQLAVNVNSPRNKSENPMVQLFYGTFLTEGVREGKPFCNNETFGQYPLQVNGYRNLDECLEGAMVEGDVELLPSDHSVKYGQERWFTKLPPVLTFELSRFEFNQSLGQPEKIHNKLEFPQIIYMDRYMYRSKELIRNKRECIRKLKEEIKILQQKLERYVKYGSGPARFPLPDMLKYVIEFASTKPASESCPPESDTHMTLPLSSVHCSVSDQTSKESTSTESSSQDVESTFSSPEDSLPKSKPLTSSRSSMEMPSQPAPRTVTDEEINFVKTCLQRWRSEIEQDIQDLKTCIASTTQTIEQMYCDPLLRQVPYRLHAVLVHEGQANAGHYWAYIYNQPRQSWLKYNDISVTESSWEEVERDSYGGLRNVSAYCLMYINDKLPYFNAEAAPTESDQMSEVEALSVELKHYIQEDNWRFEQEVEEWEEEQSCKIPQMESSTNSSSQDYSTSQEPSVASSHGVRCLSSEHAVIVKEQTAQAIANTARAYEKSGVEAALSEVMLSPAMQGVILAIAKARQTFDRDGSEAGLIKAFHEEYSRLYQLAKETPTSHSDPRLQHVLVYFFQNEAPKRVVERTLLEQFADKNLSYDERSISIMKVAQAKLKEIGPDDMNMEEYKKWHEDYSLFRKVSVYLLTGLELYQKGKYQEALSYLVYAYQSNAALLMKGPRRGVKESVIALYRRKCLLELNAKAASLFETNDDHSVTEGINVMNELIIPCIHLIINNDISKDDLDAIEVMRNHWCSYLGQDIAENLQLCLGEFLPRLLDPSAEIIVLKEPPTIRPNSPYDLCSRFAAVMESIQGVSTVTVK
The method in brief:
as §1

Chain of USP24 (Q9UPU5 whole entry): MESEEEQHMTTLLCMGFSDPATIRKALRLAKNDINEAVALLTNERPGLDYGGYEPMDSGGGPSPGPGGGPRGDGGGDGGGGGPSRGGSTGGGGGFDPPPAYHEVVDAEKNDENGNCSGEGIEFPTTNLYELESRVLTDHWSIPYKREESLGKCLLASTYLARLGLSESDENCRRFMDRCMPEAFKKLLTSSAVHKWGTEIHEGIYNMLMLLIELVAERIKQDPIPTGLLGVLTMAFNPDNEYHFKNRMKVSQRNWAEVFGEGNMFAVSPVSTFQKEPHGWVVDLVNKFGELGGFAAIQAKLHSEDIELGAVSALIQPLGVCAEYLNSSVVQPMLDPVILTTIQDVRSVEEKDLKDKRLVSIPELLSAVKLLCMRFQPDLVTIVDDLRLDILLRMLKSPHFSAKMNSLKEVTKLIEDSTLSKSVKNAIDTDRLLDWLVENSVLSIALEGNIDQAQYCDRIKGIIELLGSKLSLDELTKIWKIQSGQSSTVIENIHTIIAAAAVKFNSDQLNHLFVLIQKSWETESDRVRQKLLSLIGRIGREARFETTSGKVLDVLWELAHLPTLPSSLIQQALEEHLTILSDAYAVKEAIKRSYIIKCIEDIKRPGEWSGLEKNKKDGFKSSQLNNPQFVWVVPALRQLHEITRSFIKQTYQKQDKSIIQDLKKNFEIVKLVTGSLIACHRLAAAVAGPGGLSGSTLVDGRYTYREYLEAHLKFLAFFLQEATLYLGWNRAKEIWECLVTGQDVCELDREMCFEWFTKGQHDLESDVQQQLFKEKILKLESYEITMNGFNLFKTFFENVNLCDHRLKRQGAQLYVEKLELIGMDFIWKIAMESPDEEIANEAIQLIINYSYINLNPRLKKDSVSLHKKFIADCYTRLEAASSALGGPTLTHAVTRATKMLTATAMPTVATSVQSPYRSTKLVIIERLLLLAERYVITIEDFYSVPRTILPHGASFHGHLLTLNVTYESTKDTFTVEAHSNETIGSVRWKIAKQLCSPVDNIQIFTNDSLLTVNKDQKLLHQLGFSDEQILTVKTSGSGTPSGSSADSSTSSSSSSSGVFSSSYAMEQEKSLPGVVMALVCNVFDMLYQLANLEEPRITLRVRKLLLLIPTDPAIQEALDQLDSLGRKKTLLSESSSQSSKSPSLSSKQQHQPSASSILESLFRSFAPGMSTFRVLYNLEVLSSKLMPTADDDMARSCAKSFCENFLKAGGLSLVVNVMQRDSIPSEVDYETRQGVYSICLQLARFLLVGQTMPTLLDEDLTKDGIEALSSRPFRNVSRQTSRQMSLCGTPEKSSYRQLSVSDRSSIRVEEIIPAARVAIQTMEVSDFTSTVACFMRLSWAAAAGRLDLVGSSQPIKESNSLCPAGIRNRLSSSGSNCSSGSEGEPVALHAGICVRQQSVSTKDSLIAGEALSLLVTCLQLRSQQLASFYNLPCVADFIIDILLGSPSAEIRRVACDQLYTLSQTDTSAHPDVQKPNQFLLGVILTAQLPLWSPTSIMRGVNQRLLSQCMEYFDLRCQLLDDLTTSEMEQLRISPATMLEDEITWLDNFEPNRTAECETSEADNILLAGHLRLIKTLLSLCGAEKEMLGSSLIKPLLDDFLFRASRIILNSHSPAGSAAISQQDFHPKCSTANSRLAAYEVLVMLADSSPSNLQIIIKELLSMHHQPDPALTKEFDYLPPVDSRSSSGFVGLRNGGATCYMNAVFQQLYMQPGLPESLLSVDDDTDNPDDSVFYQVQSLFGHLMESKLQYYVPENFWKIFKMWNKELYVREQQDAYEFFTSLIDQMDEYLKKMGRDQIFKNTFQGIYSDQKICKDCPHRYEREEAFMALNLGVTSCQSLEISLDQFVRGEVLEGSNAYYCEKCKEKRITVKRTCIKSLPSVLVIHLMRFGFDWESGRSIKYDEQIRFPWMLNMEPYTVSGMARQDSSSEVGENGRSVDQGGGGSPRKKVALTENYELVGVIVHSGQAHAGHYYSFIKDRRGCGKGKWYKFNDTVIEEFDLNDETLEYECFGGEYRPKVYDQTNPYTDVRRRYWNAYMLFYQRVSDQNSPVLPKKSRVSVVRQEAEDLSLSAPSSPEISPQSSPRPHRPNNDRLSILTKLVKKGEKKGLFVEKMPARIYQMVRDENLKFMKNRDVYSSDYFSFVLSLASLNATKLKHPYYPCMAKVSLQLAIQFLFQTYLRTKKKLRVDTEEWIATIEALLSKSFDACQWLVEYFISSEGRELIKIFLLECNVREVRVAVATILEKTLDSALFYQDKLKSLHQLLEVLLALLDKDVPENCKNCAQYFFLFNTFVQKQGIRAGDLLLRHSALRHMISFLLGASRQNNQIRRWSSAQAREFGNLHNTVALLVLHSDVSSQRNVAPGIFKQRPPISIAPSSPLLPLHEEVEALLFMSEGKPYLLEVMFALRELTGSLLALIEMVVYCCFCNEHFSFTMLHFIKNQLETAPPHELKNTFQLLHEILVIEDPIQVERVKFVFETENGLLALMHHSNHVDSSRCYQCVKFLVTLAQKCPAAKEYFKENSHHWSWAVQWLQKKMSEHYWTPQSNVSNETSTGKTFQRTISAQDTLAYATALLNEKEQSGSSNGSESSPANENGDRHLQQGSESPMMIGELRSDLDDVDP

In the case of `Cl.O=C(CCl)N1CCC(n2nc3ccccc3n2)CC1`, the “log2 ratio of Biotin-Ahx-Ub-VS probe labelling” value in test [1] is -0.666; in test [2], -0.472; in test [3], -1.08 (active); in test [4], -0.61; in test [5], -0.611.
